Assay outcomes from PubChem BioAssay.
KCNK9 inh: human KCNK9 channel inhibition; Q9NPC2; HEK293 KCNK9, FluxOR thallium flux fluorescence; hits give low values; B-score at 10 µM; 310,000 compounds, 1.2% hits;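 active = ratio B-score over 3 SD below the library mean, with starting fluorescence within 5 SD of its mean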;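 also: negative B-score means less thallium flux so channel inhibition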
Kir21 inh: inhibitors of mouse Kir2.1 inward-rectifier potassium channel. P35561. HEK293-Kir2.1, FluxOR thallium flux fluorescence; hits give low values. B-score at 10 µM. 310,000 compounds, 0.85% hits;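 active = fluorescence ratio B-score at or below minus 3 SD of library scores, with starting-brightness B-score within 2 SD, cut at about -4.2 in these data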;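 also: channel flux triggered by added potassium and thallium sulfate stimulus; B-score of peak minus minimum fluorescence over baseline after thallium stimulus; more negative B-score means stronger Kir2.1 block with less thallium influx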
TMEM16A inh: inhibitors of mouse TMEM16A calcium-activated chloride channel | normalized B-score (activity score, 25-100; higher = stronger inhibition) at 10 µM | HEK293 TMEM16A/YFP iodide influx fluorescence, ionomycin | AID 588511 | 310,000 compounds, 1.2% hits;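 active = ratio plate-corrected score three or more library SD toward inhibition, starting fluorescence score within five deviations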;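 also: score derived from kinetic fluorescence span divided by baseline fluorescence per well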
Target sequence (Q8BHY3 whole entry, looked up): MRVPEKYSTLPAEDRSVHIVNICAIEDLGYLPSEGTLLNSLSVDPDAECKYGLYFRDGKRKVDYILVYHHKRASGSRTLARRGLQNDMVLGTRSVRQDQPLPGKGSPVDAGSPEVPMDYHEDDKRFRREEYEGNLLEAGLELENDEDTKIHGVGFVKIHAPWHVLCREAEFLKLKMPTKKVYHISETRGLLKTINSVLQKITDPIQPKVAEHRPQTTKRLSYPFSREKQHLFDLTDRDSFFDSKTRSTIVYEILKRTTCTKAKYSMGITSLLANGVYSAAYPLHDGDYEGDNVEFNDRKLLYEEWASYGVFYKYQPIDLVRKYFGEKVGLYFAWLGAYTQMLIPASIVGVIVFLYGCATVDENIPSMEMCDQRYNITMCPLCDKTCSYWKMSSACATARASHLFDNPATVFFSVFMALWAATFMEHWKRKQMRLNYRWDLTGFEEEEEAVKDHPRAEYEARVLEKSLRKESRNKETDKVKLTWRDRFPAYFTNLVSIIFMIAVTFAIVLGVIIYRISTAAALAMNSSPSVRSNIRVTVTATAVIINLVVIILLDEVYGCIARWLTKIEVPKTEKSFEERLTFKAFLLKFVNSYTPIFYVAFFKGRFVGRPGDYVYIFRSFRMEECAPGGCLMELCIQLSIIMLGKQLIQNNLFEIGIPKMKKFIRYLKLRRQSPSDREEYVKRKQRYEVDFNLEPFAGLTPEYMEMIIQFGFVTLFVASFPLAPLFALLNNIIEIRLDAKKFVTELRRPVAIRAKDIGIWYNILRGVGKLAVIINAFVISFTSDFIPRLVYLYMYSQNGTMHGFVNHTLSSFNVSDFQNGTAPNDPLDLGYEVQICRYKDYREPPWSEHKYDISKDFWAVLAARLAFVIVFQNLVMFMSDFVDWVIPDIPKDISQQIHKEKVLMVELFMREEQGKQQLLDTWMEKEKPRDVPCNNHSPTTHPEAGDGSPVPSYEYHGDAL
KCNK3 inh: human KCNK3 channel inhibition, primary screen. 340,000 compounds, 0.84% hits. B-score at 10 µM. CHO-KCNK3 thallium flux, FluxOR fluorescence; hits give low values. O14649;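 active = B-score under library mean minus 4 SD, starting fluorescence ratio at most library mean plus 5 SD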;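 also: more negative B-score means stronger inhibition of thallium flux through KCNK3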
ANO1 activ: activators or potentiators of mouse TMEM16A chloride channel; AID 623877; Q8BHY3; B-score at 10 µM; HEK293 TMEM16A/YFP-H148Q/I152L, iodide quench fluorescence; hits give low values; 340,000 compounds, 0.3% hits;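 active = fluorescence-ratio B-score plate-corrected deviation score at least 3 library SD below zero, with starting fluorescence score within 5 deviations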;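 also: channel opened by trigger with iodide after compound preincubation; score built on the fluorescence ratio of max minus min over baseline; more negative score means more quench and so TMEM16A activation or potentiation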
Of the large screens only hits and unclear results are named; the others gave an inactive call. Shown are actives, neighbours in structure and some others; about 3.5% of the full set was active somewhere.

O=C(O)C(C=C(Cl)Cl)N1CCOCC1 (configuration not stated)	none (no result: KCNK9 inh, Kir21 inh, TMEM16A inh)
COc1ccccc1-c1nc(C#N)c(N2CCN(C(c3ccccc3)c3ccccc3)CC2)o1	none
CC(=O)C1=C(C)Nc2ncnn2C1c1ccc(Br)cc1 (configuration not stated)	none
Fc1ccc(Br)cc1C1C=C(c2ccc(Br)cc2)Nc2ncnn21 (configuration not stated)	KCNK3 inh -12.4
Cn1nc(C(=O)NC2CCCCC2)c2c1-c1ccccc1SC2	none
COCCCNC(=S)N(Cc1ccccc1)Cc1nc2ccccc2c(=O)[nH]1	TMEM16A inh 25
NCCNc1ccc(C(=O)N2c3ccccc3Sc3ccccc32)cc1[N+](=O)[O-]	Kir21 inh -4.9
CSc1ccccc1NC(=S)N/N=C/c1cccn1Cc1ccc(F)cc1	KCNK9 inh -7.9
COc1cc(C)ccc1OCC(=O)Nc1ccccc1N1CCOCC1	none (no result: KCNK9 inh, Kir21 inh, TMEM16A inh)
COc1ccc(Cc2nnc3n2N=C(c2cc4ccccc4o2)CS3)cc1OC	none
CCN(C(=O)CSc1ncnc2sc(C)c(C)c12)C1CCS(=O)(=O)C1 (configuration not stated)	ANO1 activ -40
Cc1cccc(NC(=O)CSCC(=O)Nc2cc(Cl)ccc2N2CCN(C)CC2)c1	Kir21 inh -4.6
O=C(O)CN1C(=O)/C(=C\c2cc(Br)ccc2OCc2ccc(Cl)cc2)SC1=S	none
Oc1ccccc1Nc1nc(NCc2ccco2)c2ccccc2n1	none
COc1ccc(N2CCN(C(=O)c3ccc(COc4ccc([N+](=O)[O-])cc4)o3)CC2)cc1	none (no result: TMEM16A inh)
O=C(Oc1ccc(Br)cc1C(=S)N1CCOCC1)c1ccccc1	KCNK9 inh -8.01
C=CCN(CC=C)CCOc1ccc2ccccc2c1	none
CCOC(=O)Nc1ccc2c(c1)N(C(=O)CN(C)C)c1ccccc1CC2	TMEM16A inh 100
COc1ccc(-n2ncc3c2CC(C)(C)CC3NC(=O)Cc2nonc2C)cc1 (configuration not stated)	none
CCN(C(=O)c1cc2c(=O)n3cccc(C)c3nc2n1CCCOC)C1CCCCC1	KCNK3 inh -11
COc1cc(/C=N/NC(=O)CCn2c3ccccc3c3ccccc32)ccc1O	TMEM16A inh 25
CC1(C)CC(=O)C2=C(C1)OC(N)=C([N+](=O)[O-])C2c1cccs1 (configuration not stated)	none
CC1(C)Oc2ccc3ccc(=O)oc3c2/C(=C/N)C1=O	none
COc1cc(C(=S)N2CCOCC2)ccc1OC(=O)c1ccc(Br)cc1	none
CN(C)CCNC(=O)/C(=C/c1ccc(-c2ccc(Cl)cc2Cl)o1)NC(=O)c1ccccc1	Kir21 inh -5.6
Fc1ccc(Cn2ccc(-c3cnc(-c4ccccc4)s3)n2)cc1	TMEM16A inh 100
OC(c1ccccc1)(c1ccccc1)c1nccc2ccccc12	KCNK3 inh -10.1 (no result: KCNK9 inh, Kir21 inh, TMEM16A inh)
O=C1c2ccccc2S(=O)(=O)c2cc(C(=O)N(c3ccccn3)c3ccccn3)ccc21	ANO1 activ -7.5
O=c1c(/C=C(\O)c2ccccc2)nc2ccccc2n1-c1ccccc1	KCNK9 inh -8.07
CCc1nc(Nc2cccc(OC)c2)c2oc3ccccc3c2n1	none
COC(=O)c1cc2ccsc2n1CC(=O)Nc1ccc(N(C)C)cc1	none
N/C(Cc1ccc(Cl)cc1)=N\OC(=O)c1cccc2ccccc12	KCNK9 inh -14
CCCC(c1nnnn1C(C)(C)CC)N(Cc1ccco1)Cc1cc2ccc(OC)cc2[nH]c1=O (configuration not stated)	KCNK9 inh -6.8 (no result: TMEM16A inh)
CCOC(=O)c1ccc(N2C(=O)c3n[nH]c(C)c3C2c2ccco2)cc1 (configuration not stated)	none
C[C@H](C(=O)CC(=O)OC(C)(C)C)[C@H](O)c1ccccc1	none
CN(C)CCN(C(=O)c1ccc2ccccc2c1)c1nc2c(F)cccc2s1	none
Cc1ccc(-n2c(C3CC3c3ccc(Cl)cc3)n[nH]c2=S)cc1 (configuration not stated)	none
CCCCN(C(=O)C1=NN(c2ccccc2)C(=O)CC1)c1c(N)n(CC(C)C)c(=O)[nH]c1=O	none (no result: KCNK9 inh, Kir21 inh, TMEM16A inh)
CCOc1ccc(S(=O)(=O)NCCC(=O)N(C)CC(=O)Nc2ccc(N3CCOCC3)cc2)cc1	none
Cc1sc(NC(=O)C2CCCO2)c(C(N)=O)c1C (configuration not stated)	none
COC(=O)c1ccc(NC(=S)NC2CC2)cc1	none
O=C(CC1=NCCNC(c2ccccc2)C1)c1ccccc1O (configuration not stated)	Kir21 inh -6
CCc1nc(C)cn1S(=O)(=O)c1cc(Br)c(C)cc1OC	Kir21 inh -12
